Laboratory results taken from PubChem BioAssay AID743287 (Broad Institute, 2014).
Hit rate of the full screen: of about 370,000 compounds, about 2,300 (0.62%) were called active.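 How the source made its calls: active means lowest replicate activation of at least 40%, so every replicate reaches that level; inactive means the rest.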 Many of the other results were omitted from the sample, so actives are more common in it than they were.

Assay: GLuc luminescence reporter in INS-1E cells, primary screen for activators of glucose-dependent secretion of insulin (AID 743287);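 further: 0% = median of neutral control wells and 100% = median of IBMX positive control wells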
Details: INS-1E GLuc reporter insulin secretion, 2-3 h, at 16.6 µM, active compounds read high

activation, inactive:
COc1ccc(-c2ccccc2[C@H]2[C@@H](CO)N(C(=O)c3cccnc3)[C@H]2C#N)cc1 -2.16%, C[C@H](CO)N1C[C@H](C)[C@H](CN(C)S(C)(=O)=O)Oc2ncc(C#CCN(C)C)cc2C1=O 18.2%, CC(=O)N(C)C[C@@H]1Oc2ccc(N)cc2CC(=O)N(C)C[C@H]1C -4.42%, COC(=O)c1c(C)oc(C)c1S(=O)(=O)NCc1ccc(Cl)cc1 15.9%, COc1ccc(CN2CCCCC2C)cc1OC (stereo unspecified) 11.6%, CN1c2ccc(-c3cccc(F)c3)cc2[C@H]2[C@H](CCN2C(=O)C2CCCC2)[C@@H]1CO -41.3%, COc1ccc(NC(=O)N[C@H]2C=C[C@H](CC(=O)NCc3ccccn3)O[C@H]2CO)cc1 15.4%, Cc1cc(NC(=O)COc2ccccc2C#N)no1 10.8%, C[C@@H]1CN([C@H](C)CO)C(=O)c2cc(NS(=O)(=O)c3cccs3)ccc2O[C@@H](C)CCCCO[C@@H]1CN(C)C(=O)c1ccncc1 -1.55%, Cc1ccc(S(=O)(=O)N(C)C[C@@H]2Oc3ccc(NC(=O)C4CCCCC4)cc3CC(=O)N([C@@H](C)CO)C[C@H]2C)cc1 -11.4%, Cc1noc(C)c1NC(=O)N(C)C[C@@H]1OCCCC[C@@H](C)Oc2ccc(NC(=O)C3CCCCC3)cc2C(=O)N([C@@H](C)CO)C[C@H]1C -7.43%, CCC(=O)Nc1ccc2c(c1)C(=O)N(C)C[C@H](OC)[C@@H](C)CN(Cc1nccs1)[C@H](C)CO2 5.56%, COc1ccc(S(=O)(=O)N2CCOCC2)cc1NC(=O)Cc1c(F)cccc1Cl -12.7%, COCc1ccc(CN2CCC(Oc3ccc(C(=O)NCc4ccccn4)cc3)CC2)o1 2.23%, CC1CC(=S)Nc2ccccc2N1Cc1ccccc1 (stereo unspecified) -14.5%, COc1cccc(-c2cnc3c(NC(C)=O)cc(-c4cccc(NC(C)=O)c4)cn23)c1 -1.53%, C[C@@H]1CC=CC[C@H](c2ccc(F)cc2)NC(=O)[C@@H](Cc2ccccc2)N(C)C(=O)c2ccccc2O1 (mixture of isomers) -20.2%, COc1ccc(-c2ccccc2[C@@H]2[C@@H](C#N)N(C(=O)NC3CCCC3)[C@H]2CO)cc1 -19.5%, COc1ccc2c3c([nH]c2c1)[C@@H](CO)N(Cc1ccc2c(c1)OCO2)CC31CN(C(=O)Nc2c(C)noc2C)C1 8.95%, N#Cc1cccc(-c2ccc([C@H]3[C@@H](CO)N[C@@H]3CNC(=O)C3CCC3)cc2)c1 7.07%, COc1ccc(CN2CC[C@H]3C=CC[C@@H](C(=O)N4CCOCC4)[C@H]3C2=O)cc1OC 9.86%, CCOc1ncccc1C(=O)NCCc1ccc(OC)cc1 35.2%, COc1ccc(CN(C)C[C@H]2OCCCC[C@H](C)Oc3ccc(NS(=O)(=O)c4ccc(C)cc4)cc3C(=O)N([C@@H](C)CO)C[C@H]2C)cc1 -29.4%, C[C@H](CO)N1C[C@H](C)[C@H](CN(C)S(=O)(=O)c2ccccc2)Oc2ccc(NC(=O)Cn3cnnn3)cc2C1=O 12.8%, COc1ccc(CCNC(=O)CS(=O)(=O)Cc2nc(-c3ccc(C)cc3)oc2C)cc1OC -11.8%, COc1ccc(COC(=O)c2n[nH]c3ccccc23)cc1F -12.2%, CCCC#Cc1ccc([C@H]2[C@H]3CN(C(=O)Nc4cccc(F)c4)CC(=O)N3[C@H]2CO)cc1 -20.8%, O=C(Cc1ccncc1)N1CC[C@@H]2[C@@H](CO)Nc3ccc(C4=CCCCC4)cc3[C@@H]21 8.52%, COCCNC(=S)N(CCc1c(C)[nH]c2ccc(C)cc12)Cc1cccnc1 -2.95%, C[C@@H]1CN([C@H](C)CO)C(=O)c2cc(NC(=O)NC3CCCCC3)ccc2O[C@@H]1CN(C)S(C)(=O)=O -8.57%, CNC(=S)N/N=C/c1ccc(N2CCOCC2)s1 8.01%, Cc1nc2ccccc2nc(=O)c1NNc1ccc([N+](=O)[O-])cc1 -4.75%, O=C(NCCc1ccccc1)c1c[nH]c2ccc(F)cc2c1=O -9.34%, C[C@H]1CN([C@@H](C)CO)C(=O)Cc2cc(NC(=O)Cn3cnnn3)ccc2O[C@@H]1CN(C)Cc1ccc(-c2ccccc2)cc1 -17.4%, COc1ccc(C(=O)N(C)Cc2ccc(OC)c(OC)c2OC)cc1S(=O)(=O)N1CCOCC1 -3.04%, CC(=O)Nc1cc(-c2cccc(CO)c2)cn2c(-c3cccc(C(F)(F)F)c3)cnc12 -3.82%, COCC(=O)N(C)C[C@H]1Oc2cc(C#CC3CCCC3)ccc2S(=O)(=O)N([C@H](C)CO)C[C@@H]1C -6.72%, COC(=O)C1=C(C)N(C)C(=S)NC1c1cc(OC)ccc1OC (stereo unspecified) -51%, CC=Cc1ccc2n(c1=O)C[C@H]1[C@H](CO)[C@@H](C(=O)NC3CCCC3)[C@@H]2N1C(=O)c1cnccn1 (mixture of isomers) 3.54%, O=C(O)CCCN1C(=O)c2ccccc2Sc2ncccc21 3.02%, COc1ccc(CNC(=O)COC(=O)c2ccc(C)c(S(=O)(=O)N3CCOCC3)c2)cc1OC 16.8%, O=C(NCC1CCCCC1)c1cc(S(=O)(=O)N2CCCCC2)ccc1N1CCOCC1 -3.7%

activation, active:
Cc1cccc(CS(=O)(=O)c2ncc(Cl)c(C(=O)Nc3ccc(F)cc3)n2)c1 44.8%, O=C(Nc1ccccc1)c1nnsc1S(=O)(=O)c1ccc(Cl)cc1 48.4%, CCCCc1nc(NCCN)c(C#N)c2c1CSC(C)(C)C2 44.2%, CCC[C@H]1CCCC/C=C\CCCC(=O)OCCN1C(=O)OC(C)(C)C 66.4%, CC(C)(C(=O)N1CCC1(C)C(=O)NS(=O)(=O)c1ccc(Br)cc1)c1ccccc1 (stereo unspecified) 41.5%, C=CCSc1nc2c(c(=O)[nH]1)C(C(C)C)C(C#N)=C(N)O2 (stereo unspecified) 71.8%, Nc1[nH]c(C(=O)c2ccccc2)c(-c2ccncc2)c1C(=O)NCc1cccc2ccccc12 49.2%, O=C(CSc1nc(C2CC2)nc2ccccc12)Nc1ccc2c(c1)OCCO2 43.1%, CCOc1ccc(CCNC(=O)COC(=O)CCS(=O)(=O)c2ccc(C)cc2)cc1OCC 54.2%
